This note sets out measurements from PubChem BioAssay (NCATS).

In experiment [1] the target is Cytochrome P450 3A7 (Homo sapiens) (UniProt P24462). In words: Cytochrome P450 family 3 subfamily A member 7 (CYP3A7) small molecule antagonists: luciferase biochemical qHTS assay (AID 1963596). For activity change, negative = inhibition: % is set by controls: 0 for no effect and ±100 for the full control effect. Note: nearly all actives have a fitted effect of over 40% in size. Note: potency is the fitted concentration of half-maximal effect. The method, boiled down:
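Enzyme-substrate mix + cpd (DMSO), 10 min RT; + NADPH regen system, 1 h RT; + luciferin detection reagent, 20 min RT; luminescence read. Proluciferin substrate, P450-Glo format, 1536-well qHTS.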
(In general: In qHTS, concentration-response curves come from the screen itself.)

Experiment [2] in a line: Viability qHTS for spleen associated tyrosine kinase inhibitor (SYKi) naive MV4-11 cells (AID 1963823). Note: nearly all actives have a fitted effect of over 40% in size. The method, boiled down: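 qHTS, SYK inhibitor-naive MV4-11; 500 cells/well; 72 hr compound exposure, 37 C; CellTiter-Glo added, 10 min RT; luminescence read.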
A short description of experiment [3]: Viability qHTS for spleen associated tyrosine kinase inhibitor (SYKi) drug resistant MV4-11 cells (AID 1963824). Note: nearly all actives have a fitted effect of over 35% in size. Note: potency is the fitted concentration of half-maximal effect. The method, boiled down:
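SYK-inhibitor-resistant MV4-11 AML cells were seeded at 500 per well onto compound and cultured 72 hours (37 °C, 5% CO2). CellTiter-Glo was then added, and after 10 min at room temperature, luminescence gave viability.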

A short description of experiment [4]: Cellular viability qHTS for adrenocortical cancer (ACC) cell line SW-13 (AID 1963989).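 Note: cells grown in serum-free medium with ITS supplement; % is set by controls: 0 for no effect and ±100 for the full control effect; nearly all actives have a fitted effect of over 65% in size.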 The settings on record: SW-13 ACC cells viability, CellTiter-Glo, 48 h; activity (max response): stronger effect = lower value. The method, boiled down:
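SW-13 cells in ITS-supplemented serum-free DMEM were plated overnight, then exposed for 48 h at 37C to compound titrations (up to 46 uM final). Viability was read by CellTiter-Glo luminescence; four-parameter logistic fits gave IC50 and efficacy.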

Experiment [5] can be described thus: Cellular viability qHTS for adrenocortical cancer (ACC) cell line NCI-H295R (AID 1963990).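 Note: 0% = DMSO only wells and -100% = full killing with cytotoxic reference compound; nearly all actives have a fitted effect of over 60% in size.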 The method, boiled down:
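Luminescent ATP read-out (CellTiter-Glo, 20 min RT) after 48 h drug exposure of NCI-H295R cells; a titration up to 46 uM final. Data normalized to doxorubicin (100% inhibition) and DMSO (0%); 4-parameter fit gives IC50, max response.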

Where “and” joins values, the source holds several entries; their conditions need not be identical. Identical values can stand only once. Results filed as inconclusive are left out. A number with no mark means an inactive call. Calls of active or inactive are those of the source. Calls come from the whole dose curve; as a rule, active = well fitted curve in the direction sought with a large enough effect; inconclusive = small, poorly fitted or top-dose-only effect, or another doubt; inactive = no such curve, though single readings can be large; an effect the other way counts as inactive or inconclusive.

Chain of Cytochrome P450 3A7 (Homo sapiens) (P24462 whole entry, looked up): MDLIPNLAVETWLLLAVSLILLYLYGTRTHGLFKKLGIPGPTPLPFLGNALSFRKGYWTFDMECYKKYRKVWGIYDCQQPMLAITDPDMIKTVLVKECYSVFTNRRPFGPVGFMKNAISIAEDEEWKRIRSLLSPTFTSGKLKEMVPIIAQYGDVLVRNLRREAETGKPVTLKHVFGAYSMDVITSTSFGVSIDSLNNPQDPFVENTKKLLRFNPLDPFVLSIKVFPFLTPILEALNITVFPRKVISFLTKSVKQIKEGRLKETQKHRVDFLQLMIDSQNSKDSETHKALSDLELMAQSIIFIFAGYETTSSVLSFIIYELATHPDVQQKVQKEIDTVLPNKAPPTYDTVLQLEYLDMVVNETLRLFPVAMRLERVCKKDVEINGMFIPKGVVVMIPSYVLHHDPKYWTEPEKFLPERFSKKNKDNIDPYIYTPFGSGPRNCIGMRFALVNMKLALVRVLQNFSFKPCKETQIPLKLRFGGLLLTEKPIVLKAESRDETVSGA

For `COc1ccccc1N1CCN(CC(O)COc2cc(OC)c(OC)c(OC)c2)CC1` (centres undefined), the Potency entry in experiment [1], in experiment [2], in experiment [3] and in experiment [5] was “inactive” in each case. Moreover, the activity (max response) in experiment [4] was 13.2%.

As to `FC(F)(F)C(Cl)Br` (centres undefined), the Potency result in experiment [1], in experiment [2], in experiment [3] and in experiment [5] was “inactive” throughout. Also, in experiment [4], the activity (max response) is -8.02%.

With `Cc1ccc(=O)n(-c2ccccc2)c1`, the Potency entry in experiment [1], in experiment [2], in experiment [3] and in experiment [5] was “inactive” throughout. Moreover, the activity (max response) in experiment [4] is 13.5%.

Consider `CC(C)(C)C(=O)NCCCC(=O)O`, for which the Potency entry in experiment [1], in experiment [2], in experiment [3] and in experiment [5] was “inactive” throughout. Moreover, the activity (max response) in experiment [4] was 7.9%.

With `Nc1cc(=O)[nH]c(N)n1`, the Potency entry in experiment [1], in experiment [2], in experiment [3] and in experiment [5] was “inactive” in each case. The activity (max response) in experiment [4] was -6.62%.

Consider `NC(CS)C(=O)O` (centres undefined), for which the Potency result in experiment [1], in experiment [2], in experiment [3] and in experiment [5] was “inactive” throughout. The activity (max response) in experiment [4] is 12.6%.

On to `CO[C@]1(NC(=O)CSC(F)F)C(=O)N2C(C(=O)O)=C(CSc3nnnn3CCO)CO[C@H]21`, for which the Potency result in experiment [1], in experiment [2] and in experiment [5] was “inactive” in each case. Besides, the Potency in experiment [3] is 5.8 µM (active). In addition, in experiment [4], the activity (max response) is -9.56%.

Take `O=C(O)c1ccccc1S`: the Potency entry in experiment [1], in experiment [2], in experiment [3] and in experiment [5] was “inactive” in each case. The activity (max response) in experiment [4] is 5.53%.

As to `C[N+](C)(C)CCOC(=O)CCC(=O)OCC[N+](C)(C)C`, the Potency result in experiment [1], in experiment [2], in experiment [3] and in experiment [5] was “inactive” throughout. In addition, the activity (max response) in experiment [4] was 11.2%.

Consider `CCCCCCCCCCOc1cc2c(=O)c(C(=O)OCC)c[nH]c2cc1OCC`, for which, in experiment [1], the activity change, negative = inhibition is 9.06% [at 4.83 µM]. Moreover, the viability (% of control) in experiment [2] was 102% [at 4.97 µM]. In experiment [3], the viability, % of control was 107% [at 4.97 µM]. Further, the activity (max response) in experiment [4] is 0.0943%. In addition, the activity change, negative = viability loss in experiment [5] was -5.4% [at 3.81 µM].

Turning to `O=Cc1ccccc1C=O`, the Potency result in experiment [1], in experiment [2], in experiment [3] and in experiment [5] was “inactive” in each case. The activity (max response) in experiment [4] was 0.792%.

For the compound `Oc1ccccc1-c1nnco1`, the Potency result in experiment [1], in experiment [2], in experiment [3] and in experiment [5] was “inactive” each time. Besides, the activity (max response) in experiment [4] was 12.7%.

Turning to `OCCN1C[C@H](O)[C@@H](O)[C@H](O)[C@H]1CO`, the Potency entry in experiment [1], in experiment [2], in experiment [3] and in experiment [5] was “inactive” throughout. Also, in experiment [4], the activity (max response) was 9.26% and -11.1%.

For `CCN1CCN(C(=O)N[C@@H](C(=O)N[C@@H]2C(=O)N3[C@@H]2SC(C)(C)[C@H]3C(=O)O)c2ccccc2)C(=O)C1=O`, the Potency result in experiment [1], in experiment [2], in experiment [3] and in experiment [5] was “inactive” each time. In addition, the activity (max response) in experiment [4] was 12.1%.

`CCOc1nc2cccc(C(=O)O)c2n1Cc1ccc(-c2ccccc2-c2nn[nH]n2)cc1`: the Potency entry in experiment [1], in experiment [2], in experiment [3] and in experiment [5] was “inactive” in each case. The activity (max response) in experiment [4] was 10.5%.

`O=C(O)COc1nn(Cc2ccccc2)c2ccccc12`: the Potency result in experiment [1], in experiment [2], in experiment [3] and in experiment [5] was “inactive” in each case. In experiment [4], the activity (max response) was 10.3%.

As for `O=c1cc[nH]c(=O)[nH]1`, the Potency result in experiment [1], in experiment [2], in experiment [3] and in experiment [5] was “inactive” in each case. For the same compound, the activity (max response) in experiment [4] was 7.94%.

For `CCCCCC[C@@H](CCC)C(=O)O`, the Potency result in experiment [1], in experiment [2], in experiment [3] and in experiment [5] was “inactive” each time. In addition, the activity (max response) in experiment [4] is 6.05%.

In the case of `CCCC(=O)Nc1ccc(OCC(O)CNC(C)C)c(C(C)=O)c1` (centres undefined), the Potency result in experiment [1], in experiment [2], in experiment [3] and in experiment [5] was “inactive” each time. The activity (max response) in experiment [4] is 0.0374%.

As to `O=C(O)[C@H](CC(=O)N1C[C@H]2CCCC[C@H]2C1)Cc1ccccc1`, the Potency result in experiment [1], in experiment [2], in experiment [3] and in experiment [5] was “inactive” each time. Also, the activity (max response) in experiment [4] was 1.52%.

Turning to `Cn1c(=O)c2[nH]cnc2n(C)c1=O`, the Potency entry in experiment [1], in experiment [2], in experiment [3] and in experiment [5] was “inactive” in each case. In experiment [4], the activity (max response) is -5.93% and 14.5%.

With `CC1(C)S[C@@H]2[C@H](N=CN3CCCCCC3)C(=O)N2[C@H]1C(=O)O`, the Potency result in experiment [1], in experiment [2], in experiment [3] and in experiment [5] was “inactive” in each case. Also, the activity (max response) in experiment [4] is 3.39%.

For the compound `CC(O)CN(CCN(CC(C)O)CC(C)O)CC(C)O` (centres undefined), the Potency entry in experiment [1], in experiment [2], in experiment [3] and in experiment [5] was “inactive” throughout. In addition, the activity (max response) in experiment [4] was 5.94%.

As for `CCN(CC)CCNC(=O)COc1ccc(Cl)cc1`, the Potency result in experiment [1], in experiment [2], in experiment [3] and in experiment [5] was “inactive” in each case. In experiment [4], the activity (max response) was 6.48%.

Regarding `CCCCCCCCCCCCCC(=O)OC(C)C`, the Potency result in experiment [1], in experiment [2], in experiment [3] and in experiment [5] was “inactive” in each case. The activity (max response) in experiment [4] is 6.54%.

Take `CCCCCCCCCCCCCCCCO`: the Potency result in experiment [1], in experiment [2], in experiment [3] and in experiment [5] was “inactive” each time. Also, in experiment [4], the activity (max response) is 10.1%.

Consider `NC(CO)(CO)CO`, for which the Potency entry in experiment [1], in experiment [2] and in experiment [5] was “inactive” throughout. Moreover, in experiment [4], the activity (max response) was 12.7%.

With `O=C(O)CN(CCN(CC(=O)O)CC(=O)O)CCN(CC(=O)O)CC(=O)O`, the Potency result in experiment [1] and in experiment [2] was “inactive” each time. Moreover, the activity (max response) in experiment [4] is 9.05%.

On to `CCOC(=O)c1ccc(NC(=O)CN2CCCCC2)cc1`, for which the Potency result in experiment [1], in experiment [2] and in experiment [5] was “inactive” each time. Further, the activity (max response) in experiment [4] was -5.52%.

`CCCCCCCCCCCC(=O)[O][Sn]([CH2]CCC)([CH2]CCC)[O]C(=O)CCCCCCCCCCC`: the Potency in experiment [1] is 19.5 µM (active). Also, the Potency result in experiment [2] is “inactive”. The activity (max response) in experiment [4] was 2.55%.
